Data on 12 compounds can be found in PubChem BioAssay (EPA / NIEHS).

Records with an inconclusive call do not appear. Active and inactive are the calls of the source. Rule for the calls, unless noted: active = hit-call score of the fitted dose curve at least 0.9, where 1 is the maximum; inconclusive = response in the unintended direction; inactive = score below 0.9.

Test [1] in a line: Tanguay_ZF_120hpf_SWIM_legacy: (Legacy) Oregon State University Tanguay Lab 120 Hour Post-fertilization zebrafish Assay for Swim Bladder Malformation (AID 2283654).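 Note: swim bladder malformation in each larva scored yes or no under brightfield.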 Summed up:
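Tropical 5D embryos dechorionated at 4 hpf; 1 embryo/well from 6 hpf; static, sealed, dark exposure at 28C until 120 hpf; final DMSO 0.64%; 5uM trimethyltin chloride positive control; swim bladder defect recorded yes/no; dead embryos not scored.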

Test [2] in a line: Tanguay_ZF_120hpf_TRUN_legacy: (Legacy) Oregon State University Tanguay Lab 120 Hour Post-fertilization zebrafish Assay for Truncated Body (AID 2283655). The essentials: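 Tropical 5D wild-type embryos, dechorionated with pronase at 4 hpf, were placed singly in wells at 6 hpf and statically exposed at 28C until 120 hpf, final DMSO 0.64%. Truncated body was scored present/absent by brightfield microscopy.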

Test [3] is described as follows: Tanguay_ZF_120hpf_NC_legacy: (Legacy) Oregon State University Tanguay Lab 120 Hour Post-fertilization zebrafish Assay for Notochord and Tail Malformation (AID 2283656). Summed up: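 Binary notochord-distortion calls, made by brightfield inspection, form the read-out; activity is fitted in the positive direction against DMSO. Exposure ran statically from 6 to 120 hpf at 28C with 0.64% DMSO.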

Test [4] can be described thus: Tanguay_ZF_120hpf_TR_legacy: (Legacy) Oregon State University Tanguay Lab 120 Hour Post-fertilization zebrafish Assay for Touch Response (AID 2283667). Summed up: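 Binary touch-response call at 120 hpf, analysed as gain of signal versus DMSO baseline. Wild-type 5D larvae, static exposure at 28C, 0.64% DMSO final; 5uM trimethyltin chloride as positive control.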
Read-out in test [5]: solute carrier (SLC10A1), SLC10A1 (gene 6554)
The experiment in a line: LTEA_HepaRG_SLC10A1: Life Technologies and Expression Analysis (LTEA) Assay for solute carrier (SLC10A1) using HepaRG (AID 2283657; active = hit-call score of the fitted dose curve at least 0.9, where 1 is the maximum; inactive = score below 0.9). As to conditions: mRNA level, 48 h; actives raise or lower the signal. Summed up:
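HepaRG, 48 h exposure, 8-pt half-log curve from 100 uM in 0.5% DMSO, duplicates. Read-out: TaqMan qRT-PCR of SLC10A1 mRNA, normalized to three housekeeping genes. Gain/loss fit vs DMSO baseline.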

Read-out in test [6]: matrix metalloproteinase-1 (MMP1), MMP1 (gene 4312)
Description: LTEA_HepaRG_MMP1: Life Technologies and Expression Analysis (LTEA) Assay for matrix metalloproteinase-1 (MMP1) using HepaRG (AID 2283658; active = hit-call score of the fitted dose curve at least 0.9, where 1 is the maximum; inactive = score below 0.9). Particulars: mRNA level, 48 h; actives raise or lower the signal. The essentials: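 Differentiated HepaRG cells, plated 48 h then switched to serum-free induction medium, were exposed in duplicate for 48 h to eight half-log concentrations up to 100 uM in 0.5% DMSO; MMP1 mRNA measured by qRT-PCR, normalized to ACTB, GAPDH, POLR2A.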

In test [7] the test system is Thyroperoxidase (TPO), gene 54314. Description: CCTE_Simmons_AUR_rTPO: CCTE's Amplex UltraRed Assay for Thyroperoxidase (TPO) Inhibition, Simmons Lab (AID 2283662).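 For AC50: potency for loss of signal meaning inhibition of peroxidase activity.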 The essentials:
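Endpoint is decreased Amplex UltraRed fluorescence after a 30-min, 37C reaction of rat thyroid microsomes with 300 uM H2O2. Eight test concentrations (5 nM–87.5 uM final) in 0.5% DMSO, three biological replicates each.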

Read-out in test [8]: Cytochrome P450 (CYP24A1_1), CYP24A1 (gene 1591)
The experiment in a line: LTEA_HepaRG_CYP24A1_1: Life Technologies and Expression Analysis (LTEA) Assay for Cytochrome P450 (CYP24A1_1) using HepaRG (AID 2283671; active = hit-call score of the fitted dose curve at least 0.9, where 1 is the maximum; inactive = score below 0.9). As to conditions: mRNA level, 48 h; actives raise or lower the signal. The essentials:
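Readout is CYP24A1 transcript level by qRT-PCR, normalized to three housekeeping genes, with gain or loss of signal fitted against 0.5% DMSO. Human HepaRG cells received compound for 48 h at up to 100 uM.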

Read-out in test [9]: ABC Transporter (ABCB1), ABCB1 (gene 5243)
Description: CLD_ABCB1_6hr: CellzDirect (CLD) Gene Expression Assay for ABC Transporter (ABCB1) at 6 hours (AID 2283659).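 Note: hits raise ABCB1 transcript above the DMSO vehicle baseline.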 The essentials: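 ABCB1 transcript measured by quantitative nuclease protection assay, chemiluminescent read-out, 6 h after dosing human hepatocyte cultures (0.2% DMSO vehicle, daily redosing). Activity fitted as increase over DMSO baseline; cytotoxicity flagged by phase-contrast morphology.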

Read-out in test [10]: xenobiotic metabolism (CYP1A1), CYP1A1 (gene 1543)
Description: CLD_CYP1A1_6hr: CellzDirect (CLD) Gene Expression Assay for xenobiotic metabolism (CYP1A1) at 6 hours (AID 2283661).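 Note: potency for transcript induction above DMSO vehicle baseline.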 The essentials: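 Read-out 6 h post-dose: qNPA chemiluminescent quantitation of transcript induction against 0.2% DMSO. Cells were cultured primary human hepatocytes from two separate donor preparations; phase-contrast morphology annotated apparent cytotoxicity.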

Read-out in test [11]: xenobiotic metabolism (CYP1A2), CYP1A2 (gene 1544)
The experiment in a line: CLD_CYP1A2_6hr: CellzDirect (CLD) Gene Expression Assay for xenobiotic metabolism (CYP1A2) at 6 hours (AID 2283663).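 Note: potency is for induction meaning a rise in mRNA above DMSO.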 Summed up:
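mRNA levels quantified by quantitative nuclease protection assay with chemiluminescence, 6 h after dosing human primary hepatocyte cultures (two donors) across several concentrations, vehicle 0.2% DMSO. Induction fitted upward versus DMSO; phase-contrast cytotoxicity annotated.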

Read-out in test [12]: alkyl and aryl transferase (GSTA2), GSTA2 (gene 2939)
Description: CLD_GSTA2_6hr: CellzDirect (CLD) Gene Expression Assay for alkyl and aryl transferase (GSTA2) at 6 hours (AID 2283666). The essentials:
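GSTA2 transcript induction at 6 h, quantified by nuclease protection (qNPA) with chemiluminescent detection, in human liver primary hepatocytes exposed to several compound concentrations with 0.2% DMSO as baseline; phase-contrast morphology annotated apparent cytotoxicity.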

Read-out in test [13]: sulfotransferase (SULT2A), SULT2A1 (gene 6822)
Description: CLD_SULT2A_6hr: CellzDirect (CLD) Gene Expression Assay for sulfotransferase (SULT2A) at 6 hours (AID 2283669).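 Note: hits raise transcript level above the DMSO vehicle baseline.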 The essentials: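 Measured 6 h after dosing, SULT2A1 mRNA in human hepatocyte lysates was quantified by S1 nuclease protection with chemiluminescent detection. Increases fitted against 0.2% DMSO vehicle baseline; phase-contrast cytotoxicity recorded yes/no.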

Read-out in test [14]: glucuronosyltransferase (UGT1A1), UGT1A1 (gene 54658)
Description: CLD_UGT1A1_6hr: CellzDirect (CLD) Gene Expression Assay for glucuronosyltransferase (UGT1A1) at 6 hours (AID 2283672). The essentials: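 UGT1A1 mRNA induction, read by quantitative nuclease protection assay, 6 h after dosing primary human hepatocytes (two donors, 0.2% DMSO vehicle). Gain of signal fitted relative to vehicle.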

Read-out in test [15]: xenobiotic metabolism (CYP1A1), CYP1A1 (gene 1543)
Description: CLD_CYP1A1_24hr: CellzDirect (CLD) Gene Expression Assay for xenobiotic metabolism (CYP1A1) at 24 hours (AID 2283673).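 Note: CYP1A1 mRNA level by quantitative nuclease protection with chemiluminescence.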 Summed up: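 Transcript levels were read at 24 h by qNPA chemiluminescence in human liver primary cells. Cells got daily fresh dosing at multiple concentrations (vehicle 0.2% DMSO). Induction fitted upward against DMSO; phase-contrast cytotoxicity annotated.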

Turning to `ClC(Cl)=C(c1ccc(Cl)cc1)c1ccc(Cl)cc1`, the compound was called inactive in test [1], in test [2], in [3] and in [4].

Turning to `N#Cc1ccc(N(CC(N)=O)CC(F)(F)F)cc1C(F)(F)F`, the compound was classed as inactive in test [1], in test [2], in test [3] and in test [4].

As usually defined, the AC50 is the concentration at which the activity in the assay is half-maximal. Consider `O=S(=O)(O)C(F)(F)C(F)(F)C(F)(F)C(F)(F)C(F)(F)C(F)(F)F`, for which the result in test [1], in test [2] and in test [3] was inactive. Moreover, in test [4], the AC50 is 25.9 µM (active).

In the case of `CCC(C)c1cc([N+](=O)[O-])cc([N+](=O)[O-])c1O` (centres undefined), the compound was called inactive in test [1], in test [2], in [3] and in test [4].

With `O=C(NC(=O)c1cc(F)c(F)cc1Cl)Nc1cc(F)ccc1N1CCC(C(=O)O)CC1`, the compound was called inactive in [1], in test [2], in [3] and in test [4].

With `C1CC2OC2CC1C1CO1` (centres undefined), the compound was called inactive in test [1], in [2] and in test [3].

Take `CCCCCCCCCc1ccc(O)cc1`: the compound was called inactive in test [1], in test [2], in test [3], in test [5], in [6] and in [4]. Also, in test [8], the call was inactive. In addition, the half-maximal activity concentration (AC50) in test [7] is 10.5 µM (active).

Consider `O=C(O)C(F)(F)C(F)(F)C(F)(F)C(F)(F)C(F)(F)C(F)(F)C(F)(F)C(F)(F)F`, for which the result in test [1], in test [2], in test [3], in test [7] and in [4] was inactive.

Turning to `COc1ccc(O)c(C(C)(C)C)c1`, the call in test [1], in test [2], in test [3] and in test [4] was inactive. Moreover, the AC50 in test [7] was 0.701 µM (active).

For the compound `CCNc1nc(NC(C)C)nc(SC)n1`, the outcome in test [1], in [2], in test [3], in [9], in test [12] and in [4] was inactive. In addition, the compound was called inactive in test [13] and in test [14]. Also, the concentration at half-maximal activity (AC50) was 1.42 µM (active) in test [10], 0.262 µM (active) in [11] and 3.97 µM (active) in test [15].

`Nc1ccc(-c2ccc(N)cc2)cc1`: the compound was called inactive in test [1], in test [2], in [3] and in test [4].

Take `COS(=O)(=O)OC`: the compound was classed as inactive in [1], in test [2], in test [3], in test [5], in test [6] and in test [4]. Moreover, the outcome in [8] was inactive. The AC50 in [7] is 27 µM (active).
